DT40 TDP1 no CPT: qHTS for Inhibitors of human tyrosyl-DNA phosphodiesterase 1 (TDP1): qHTS in cells in absence of CPT; hit rate 15% among 420,000; DT40 Tdp1-/- hTDP1 cells, no CPT, ATP luminescence, 48 h; AID 686978, 2013; Potency, µM (titrated, usually from 46.2 µM), inactives show top-dose activity change, negative = growth inhibition, usual class: inhibitors; note: potency is the fitted concentration of half-maximal effect; nearly all actives have a fitted effect of over 55% in size
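Growth of hTDP1-complemented DT40 Tdp1-knockout cells is measured by ATP luminescence after at least 48 hr compound exposure at 37 °C, with DMSO substituting for the 20 nM CPT used in the parallel screen.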
TDP1 cell CPT: growth inhibition of DT40 Tdp1-/-;hTDP1 cells with camptothecin (screen for TDP1 inhibitors); Potency, µM (titrated, usually from 46.2 µM), for the others: at the top dose activity change, negative = growth inhibition, hits mostly inhibitors; AID 686979; chicken DT40 Tdp1-/-;hTDP1 cells + 20 nM CPT, ATP luminescence, 48 h; hit rate 12% among 420,000; note: potency is the fitted concentration of half-maximal effect; nearly all actives have a fitted effect of over 55% in size
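Chicken DT40 Tdp1-/- cells complemented with human TDP1, 400 cells/well, exposed to compounds plus 20 nM camptothecin for at least 48 h at 37 C; viability read as ATP content by CellTiter-Glo luminescence.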
IL1B secr inh: blocks inflammasome-driven IL-1 beta release. THP-1 LPS/ATP IL-1B secretion, AlphaLISA, 16 h; active compounds read low. hit rate 4.7% among 360,000. activity change, % at 57.5 µM; in the data active = activity change below about -50%; inconclusive = mostly about -30% to -49%
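THP-1 cells pretreated 1 hr with compounds (up to 57.5 uM final), then stimulated with LPS (250 ng/mL final) plus ATP (1.25 mM final); secreted IL-1B measured by AlphaLISA after 16 hr, decreased signal indicating inhibition.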
HT1080NT lethal: kills 2HG-producing HT-1080-NT fibrosarcoma cells; HT-1080-NT fibrosarcoma viability, CellTiter-Glo ATP luminescence, 48 h; Potency, µM (highest dose often 46.1 µM), for inactives: at the top dose activity, negative = less viability, hits mostly cytotoxic; hit rate 1.6% among 360,000; AID 686970;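 note: NT is the 2HG producing partner of a matched IDH1 knockdown line; potency is the fitted concentration of half-maximal effect; 0% = DMSO-treated cells and -100% = media-only wells without cells; nearly all actives have a fitted effect of over 55% in size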
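Viability by CellTiter-Glo luminescence after 48 h compound exposure at 37C of HT-1080-NT cells (750/well, RPMI, 5% FBS). % activity scaled between DMSO wells and medium-only wells, then curve-fitted and categorized by curve class.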
HT1080 IDH1KD tx: kills HT-1080 cells with IDH1 knockdown. HT-1080 IDH1 knockdown viability, ATP luminescence, 48 h. Potency, µM (titrated, usually from 46.1 µM), inactives show at the top dose activity, negative = toxicity, most hits filed as cytotoxic. hit rate 2% among 360,000. AID 686971;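 note: potency is the fitted concentration of half-maximal effect; 0% = DMSO wells and -100% = cell-free medium wells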
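IDH1KD HT-1080 cells, 750/well, RPMI + 5% FBS; compound pinned after 2 h settling; 48 h, 37 °C; CellTiter-Glo luminescence; % activity normalised to DMSO and no-cell wells; curves fitted, classed by r2 and efficacy.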
uPA surface inh: blocks generation of uPA at the cell surface; cell surface uPA generation assay, qHTS; Potency, µM (highest dose often 38.3 µM), for inactives: at the highest dose activity change, negative = inhibition, most hits filed as inhibitors; hit rate 0.31% among 330,000; AID 540303; active = well fitted inhibition curve with a large enough effect; inconclusive = small, poorly fitted or top-dose-only effect; inactive = no such curve, though single readings can be large or run the other way; tested in mouse RAW 264.7 cells; note: potency is the fitted concentration of half-maximal effect; nearly all actives have a fitted effect of over 55% in size
An asterisk follows results filed as active; ? = inconclusive; · = no result shown. Sampled rows, rich in hits. Any-hit rate of the full collection: about 19%. Unless noted, calls come from the whole dose curve; as a rule, active = well fitted curve in the direction sought with a large enough effect; inconclusive = small, poorly fitted or top-dose-only effect, or another doubt; inactive = no such curve, though single readings can be large; an effect the other way counts as inactive or inconclusive. Unless noted, % is set by controls: 0 for no effect and ±100 for the full control effect.

SMILES	DT40 TDP1 no CPT	TDP1 cell CPT	IL1B secr inh	HT1080NT lethal	HT1080 IDH1KD tx	uPA surface inh
O=C(NCCCN1CCOCC1)c1cccc(NC(=O)c2ccccc2)c1	-0.7%	8.3%	2.2	18.4%	2.5%	13.8%
CC(C)C(=O)N1CCC1(C)C(=O)NCc1ccc(C(C)(C)C)cc1 (configuration not stated)	?	?	25.1	11.7%	5.0%	·
Cc1ccc(C2CC(c3cccc(Br)c3)Nc3nnnn32)cc1 (configuration not stated)	-19.3%	-25.5%	-6.7	-12.8%	?	-2.8%
COCC1CCCN(C(=O)c2cc(COc3cccc4cccnc34)on2)C1 (configuration not stated)	-0.7%	-0.9%	-7.8	8.8%	5.5%	-2.4%
COc1cccc2sc(N(Cc3cccnc3)C(=O)c3ccc4c(c3)OCCO4)nc12	16.4µM*	?	·	·	·	·
Cc1ccc(S(=O)(=O)N2C[C@H]3[C@H]4C(=O)N(C5CCCCC5)C(=O)[C@H]4CC(=O)[C@H]3[C@@H]2c2ccccc2Cl)cc1	-27.5%	-21.5%	-6.1	12.4%	12.6%	·
COc1ccc(Cn2c(=O)[nH]c3cc(C(=O)N4CCN(c5cc(Cl)ccc5C)CC4)ccc3c2=O)cc1	14.6µM*	14.6µM*	·	·	·	·
COc1ccc(N(CC(=O)NCc2ccc(F)cc2)C(=O)c2snc(C(N)=O)c2N)cc1	-0.7%	5.0%	19.7	-25.3%	-6.4%	1.5%
COc1ccc(-c2cn(-c3ccccc3)c3[n+]2CCS3)cc1	2.31µM*	2.31µM*	-10.9	?	13µM*	-16.2%
O=C(NCc1cccnc1)c1c[nH]c2cc3c(cc2c1=O)OCCO3	5.8µM*	10.3µM*	-24.0	-14.8%	?	-9.8%
CCN1C[C@@H]2[C@@H]3C(=O)N(Cc4ccccc4)C(=O)[C@@H]3[C@](CC)(C(=O)OC)N2C1=NC	1.6%	18.5%	10.3	16.1%	11.6%	9.2%
S=C1Nc2ccccc2CS1	?	-15.1%	14.8	-5.6%	-10.0%	·
CCOc1ccc(-c2nnc(SCC(=O)NCc3ccccc3Cl)o2)cc1	-27.6%	-23.5%	·	·	·	·
COc1ccc(C(=O)NC(=S)Nc2cccc3nc(C)ccc23)cc1OC	20.6µM*	?	0.0	0.7%	-5.7%	14.5%
C/C(=N\Nc1ccc(S(=O)(=O)N2CCCCC2)cn1)c1cccc(Br)c1	3.26µM*	?	-17.3	?	?	-3.9%
CN(C(=O)c1cccc(NC(=O)Cc2cccc(NC(=O)C3CCN(C(=O)c4ccccc4)CC3)c2)c1)C1CC1	-26.7%	-20.4%	-14.9	11.1%	10.6%	13.4%
CCN1CCN(C(=O)Cn2cnc3sc(C)c(S(=O)(=O)N4CCN(c5ncccn5)CC4)c3c2=O)CC1	1.4%	2.6%	3.1	0.0%	6.8%	1.0%
CC(=O)Nc1nc(C)c(C(C)=O)s1	?	14.6µM*	16.3	13.6%	13.0%	-4.7%
COc1ccc(Nc2c3c(nc4ccccc24)CCC3)cc1Cl	18.4µM*	11.6µM*	·	·	·	·
COc1cc(OC)cc(C(=O)N[C@H](C(=O)NC2CCCc3ccccc32)C(C)C)c1 (some centres not stated)	16.4µM*	?	16.5	-0.5%	-3.7%	1.3%
COc1cc2c(cc1OC)/C(=C/C(=O)c1ccc(F)cc1)NCC2	?	?	-19.7	-3.0%	-21.3%	1.2%
C=COC(=O)NC1CCc2cc(OC)c(OC)c(OC)c2-c2ccc(SC)c(=O)cc21 (configuration not stated)	0.0164µM*	0.0259µM*	43.0	0.184µM*	?	-9.5%
CC(=O)C(Cc1ccccc1)NC(=O)CCl (configuration not stated)	-9.0%	?	-8.7	-11.4%	-0.8%	?
